Sampled rows, rich in hits. Any-hit rate of the full collection: about 3.4%.
PAFAH1B3 FP inh: PAFAH1B3 enzyme inhibitors, primary screen, biochemical, fluorescence polarization, human | recombinant PAFAH1B3, FP-rhodamine probe | inhibition, % at 3.39 µM | 0.28% of 340,000 active | AID 492972, 2010;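 active means inhibition above the screen-wide average of all tested compounds plus 3 SD, cut at about 25% in these data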
Target sequence (Q15102 whole entry, looked up): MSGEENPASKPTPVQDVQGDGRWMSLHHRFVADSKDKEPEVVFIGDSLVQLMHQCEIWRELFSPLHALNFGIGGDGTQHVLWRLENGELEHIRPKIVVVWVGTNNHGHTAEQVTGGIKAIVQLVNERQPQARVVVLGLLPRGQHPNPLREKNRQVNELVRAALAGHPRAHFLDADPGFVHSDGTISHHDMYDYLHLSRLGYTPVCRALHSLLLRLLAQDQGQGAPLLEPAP
PP5 inh: PP5 phosphatase inhibitors, primary screen, biochemical, fluorescence. Serine/threonine-protein phosphatase 5 (Homo sapiens), P53041. purified PP5c, OMFP substrate fluorescence. inhibition, % at 6.7 µM. 0.18% of 320,000 active;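 active means inhibition above the campaign's mean inhibition across all tested compounds plus 3 SD, cut at about 9.5% in these data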
pPAFAH inh: pPAFAH enzyme inhibitors, primary screen, biochemical, fluorescence polarization, human | 1.5% of 330,000 active | recombinant pPAFAH, FP-rhodamine probe fluorescence polarization | inhibition, % at 3.39 µM;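 active means inhibition above the mean inhibition across the screen plus 3 SD, cut at about 25% in these data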;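 further: inhibitors block binding of the rhodamine activity-based probe so polarization drops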
PP1 counter: PP1-alpha phosphatase inhibitors, primary screen, counter-screen for PP5 inhibitor project, biochemical, fluorescence, OMFP substrate, single point | Serine/threonine-protein phosphatase PP1-alpha catalytic subunit (Homo sapiens), P62136 | purified PP1alpha | inhibition, % at 6.7 µM | 0.9% of 320,000 active | AID 2235, 2010;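 active means inhibition above the mean inhibition of all tested compounds plus 3 SD, computed separately for each screening campaign, cut at about 15% in these data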
PAFAH1B2 FP inh: PAFAH1B2 enzyme inhibitors, primary screen, biochemical, fluorescence polarization, human. Platelet-activating factor acetylhydrolase IB subunit alpha2 (Homo sapiens), P68402. recombinant PAFAH1B2, FP-rhodamine activity probe. inhibition, % at 3.39 µM. 1.2% of 340,000 active. AID 492953, 2010;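 active means inhibition above the mean of all tested compounds plus 3 SD, cut at about 24% in these data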
Target sequence (P68402 whole entry, looked up): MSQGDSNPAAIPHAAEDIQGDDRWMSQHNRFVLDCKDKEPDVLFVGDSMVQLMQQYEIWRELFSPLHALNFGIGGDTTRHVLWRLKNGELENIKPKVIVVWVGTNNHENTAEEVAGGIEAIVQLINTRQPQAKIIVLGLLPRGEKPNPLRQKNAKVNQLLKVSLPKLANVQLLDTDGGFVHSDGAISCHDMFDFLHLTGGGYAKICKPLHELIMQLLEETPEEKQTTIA
PAFAH2 FP inh: PAFAH2 enzyme inhibitors, primary screen, biochemical, fluorescence polarization, human | Platelet-activating factor acetylhydrolase 2, cytoplasmic (Homo sapiens), Q99487 | recombinant PAFAH2, FP-rhodamine activity probe | inhibition, % at 3.39 µM | 0.99% of 340,000 active | AID 492956, 2010;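 active means inhibition above the mean over all tested compounds plus 3 SD, cut at about 30% in these data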;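 further: inhibitors block probe labeling of enzyme so polarization drops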
pPAFAH FP conf: pPAFAH (PLA2G7) enzyme inhibitors, confirmation, biochemical, fluorescence polarization, human | shares compounds with pPAFAH inh | recombinant pPAFAH, FP-Rh probe fluorescence polarization | inhibition, % at 3.39 µM | 72% of 2,300 active;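 active means mean inhibition of the triplicate above the hit cutoff set for the earlier primary screen, cut at about 25% in these data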
Each line names hits and unclear results; the compound was inactive in the other large screens (follow-up assays come after a bar, where shown).

OC1(c2ccc(Cl)cc2)CCN(Cc2cn[nH]c2-c2ccc(F)cc2)CC1	pPAFAH inh 58 | pPAFAH FP conf inactive
CC(=O)c1ccc(NC(=O)CSc2nnc(-c3ccco3)c(-c3ccco3)n2)cc1	pPAFAH inh 46 | pPAFAH FP conf inactive
C/C(=N\NS(=O)(=O)c1cccc([N+](=O)[O-])c1)c1cccnc1	none
CN(C)c1ccc(C(=O)OCC#CCSc2nnc(-c3cccc4ccccc34)o2)cc1	none (no result: PP5 inh, PP1 counter)
Oc1c(Cl)cc(Cl)cc1/C=C/c1ccc2cccc(O)c2n1	pPAFAH inh 51 | pPAFAH FP conf 49
O=C(COc1ccc(Br)cc1)Nc1ccccc1N1CCCC1	pPAFAH inh 59 | pPAFAH FP conf inactive
O=C(c1cc(S(=O)(=O)N2CCOCC2)c(Cl)cc1Cl)N1CCCCC1CO (stereo unspecified)	pPAFAH inh 47 | pPAFAH FP conf inactive
COc1cc(/C=C(\C#N)C(=O)c2ccc(O)c(O)c2)cc(I)c1O	pPAFAH inh 79, PAFAH1B2 FP inh 86, PAFAH2 FP inh 67 | pPAFAH FP conf 71
CCN(CC)S(=O)(=O)N1CCC(C(=O)NCC2COc3ccccc3O2)CC1 (stereo unspecified)	none
Cc1cc(C(=O)N/N=C2\CC(=O)CC(C)(C)C2)c(C)n1-c1ccc(F)cc1	pPAFAH inh 41 | pPAFAH FP conf 64
COc1ccccc1OCc1nnc(SCC(=O)N2CCCC2)o1	none
COc1ccccc1-c1nnc(-c2ccc(C)cc2)o1	none
CCOC(=O)c1ccc(N2C(=O)CC(Sc3ncccn3)C2=O)cc1 (stereo unspecified)	pPAFAH inh 40 | pPAFAH FP conf inactive
O=S(=O)(c1cccc(F)c1)N1CCN(Cc2cc3c(cc2Br)OCCO3)CC1	none
CN(CC(=O)Nc1ccc(Cl)cc1)C(=O)c1ccc(-n2cncn2)c([N+](=O)[O-])c1	pPAFAH inh 71 | pPAFAH FP conf inactive
O=C(CSc1nnc(-c2ccco2)c(-c2ccco2)n1)c1ccccc1	pPAFAH inh 54, PAFAH2 FP inh 33 | pPAFAH FP conf inactive
O=C1NN(c2ccccc2)C(=O)/C1=C/c1ccc(Sc2cccc3ccccc23)o1	pPAFAH inh 43 | pPAFAH FP conf 36
Cc1ccc(C(=O)CSc2nnc(-c3c[nH]c4ccccc34)o2)cc1	pPAFAH inh 48 | pPAFAH FP conf inactive
O=C(CCCCCN1C(=O)c2cccc3cccc(c23)C1=O)NCc1cccnc1	pPAFAH inh 49 (no result: PAFAH1B3 FP inh, PAFAH1B2 FP inh, PAFAH2 FP inh) | pPAFAH FP conf inactive
O=C1NC(=S)/C(=C\c2ccc(-c3ccccc3Cl)o2)S1	pPAFAH inh 70, PAFAH2 FP inh 41 | pPAFAH FP conf 79
COc1cc([N+](=O)[O-])ccc1NC(=O)COC(=O)c1n[nH]c2ccccc12	none
O=C(NCC1CCCO1)c1ccc(COc2ccccc2Br)cc1 (stereo unspecified)	none
O=C(NS(=O)(=O)Nc1ccccn1)c1c[nH]c2ccccc12	none
CCCn1c(=O)c(C(=O)NNC(=O)c2ccccc2Cl)c(O)c2ccccc21	none
CCOC(=O)c1c(NC(=O)CSc2nnc(N)s2)sc(C)c1-c1ccc(C)cc1	none
CC(N=Cc1cccc(O)c1O)c1ccccc1 (stereo unspecified)	pPAFAH inh 66 | pPAFAH FP conf inactive
COc1cc(C(=O)NCCC(=O)NC2CCCCC2)cc(OC)c1OC	pPAFAH inh 47 | pPAFAH FP conf inactive
Cc1ccc(S(=O)(=O)N2CCOCC2)cc1C(=O)Nc1nc(-c2ccccn2)cs1	none (no result: PP5 inh, PP1 counter)
COc1ccc(CC(=O)Nc2cccc(/C(C)=N/NC(=O)c3cccc([N+](=O)[O-])c3)c2)cc1	pPAFAH inh 80 | pPAFAH FP conf inactive
Oc1ccc(Cl)cc1/C=C/c1ccc2cccc(O)c2n1	none (no result: PP5 inh, pPAFAH inh, PP1 counter)
CC(Cc1ccc(O)c(O)c1)C(C)Cc1ccc(O)c(O)c1 (stereo unspecified)	pPAFAH inh 70 (no result: PAFAH1B3 FP inh, PAFAH1B2 FP inh, PAFAH2 FP inh) | pPAFAH FP conf 79
CCOc1ccc2[nH]c3c(N4CCN(c5ccccn5)CC4)ncnc3c2c1	pPAFAH inh 44 | pPAFAH FP conf inactive
CC(C)(C)NC(=O)COC(=O)c1ccc(Cl)cc1O	none
O=C(O)Cc1c[nH]c2cccc(O)c12	pPAFAH inh 47 | pPAFAH FP conf inactive
O=S(=O)(c1ccc(Cl)cc1)N1CCC(N2CCCCCC2)CC1	none
O=C(O)c1ccc2c(c1)C(=O)N(Cc1ccco1)C2=O	none
O=C(c1cc(S(=O)(=O)N2CCOCC2)c(Cl)cc1Cl)N1CCCC1	none (no result: PP5 inh, pPAFAH inh, PP1 counter)
COc1ccc(N2CCN(C(=O)COC(=O)c3cccc(S(=O)(=O)Nc4cccc(C)c4)c3)CC2)cc1	pPAFAH inh 40 | pPAFAH FP conf 44
CC(=O)NN1C(=O)/C(=C2/Sc3ccc(Cl)cc3N2C)SC1=S	none
CCOC(=O)c1c(NC(=O)/C=C/C(=O)O)sc(C)c1-c1ccc(Cl)cc1	pPAFAH inh 44 | pPAFAH FP conf 40
O=C(NCCCN1CCOCC1)c1ccc2c(c1)N(Cc1c(F)cccc1Cl)C(=O)CS2	none
CCOC(=O)N1CCN(C(=O)CN(C2CCCCC2)S(=O)(=O)c2ccc(C)cc2)CC1	none
CCN(CC)S(=O)(=O)c1ccc(Cl)c(NC(=O)COC(=O)/C=C/c2ccc(O)c(OC)c2)c1	pPAFAH inh 37, PAFAH2 FP inh 75 | pPAFAH FP conf inactive
Nc1ccc(O)c2c1C(=O)c1ccccc1C2=O	PAFAH1B3 FP inh 44, pPAFAH inh 83, PAFAH1B2 FP inh 55, PAFAH2 FP inh 82 | pPAFAH FP conf 46
CCc1c(C)sc(NC(=O)CC#N)c1C#N	pPAFAH inh 35 | pPAFAH FP conf inactive
C=CCN(C(=O)C1CC(=O)N(C2CCCC2)C1)c1nc(-c2ccc(S(C)(=O)=O)cc2)cs1 (stereo unspecified)	none
Cc1cc(C(=O)O)c(C)n1-c1ccccc1	none
COc1ccc(NS(=O)(=O)c2ccc(O)c(NC(=O)c3ccc(S(=O)(=O)N4CCCCCC4)cc3)c2)cc1	pPAFAH inh 46 | pPAFAH FP conf 57

Screening results from PubChem BioAssay.
